According to PubChem BioAssay AID901 (National Center for Advancing Translational Sciences (NCATS), 2007):
The campaign covered roughly 120,000 compounds. Fewer than 10 were called active. Inconclusive results (about 4%) are left out. Calls follow the shape of the dose curve; as a rule, active = well fitted curve in the direction sought with a large enough effect in the signal ratio (not every such curve was filed as active); inconclusive = small, poorly fitted or top-dose-only effect, or a change in a side signal; inactive = no such curve, though single readings can be large or run the other way; the % refers to the signal ratio. The list is a sample of the results.

Target: Inositol monophosphatase 1 (Rattus norvegicus) (UniProt P97697)
Sequence (P97697 whole entry, looked up): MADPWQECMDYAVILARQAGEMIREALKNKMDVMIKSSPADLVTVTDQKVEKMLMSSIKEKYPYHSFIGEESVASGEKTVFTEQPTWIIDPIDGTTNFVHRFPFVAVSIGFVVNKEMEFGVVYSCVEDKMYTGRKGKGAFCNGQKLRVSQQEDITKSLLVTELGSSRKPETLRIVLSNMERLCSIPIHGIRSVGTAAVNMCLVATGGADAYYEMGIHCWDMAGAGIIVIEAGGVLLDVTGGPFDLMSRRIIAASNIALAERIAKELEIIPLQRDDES
Assay: qHTS Assay for Identifying the Cell-Membrane Permeable IMPase Inhibitors;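 also: plate controls were DMSO basal wells for no effect and reference inhibitor wells for full effect; higher means more IMPase inhibition seen as more IP1 and lower FRET ratio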
Settings: CHO-M1 cells, HTRF TR-FRET ratio; series mostly up to 46.1 µM; inhibition (IP1 accumulation): at the top concentration
From the text: NCGC IMPase Assay Overview
Lithium has been widely used for the treatment of bipolar disorder. But lithium has a narrow therapeutic index and it can cause side effects such as thirst, weight gain, tremor, polyuria and memory problems. Although the mechanism for lithium action in treatment of bipolar disorder is still not fully understood, inhibition of inositol monophosphatase (IMPase) and the subsequent depletion of the inositol pool in living cells have been implicated as the primary therapeutic benefit of lithium therapy. Therefore, a selective IMPase inhibitor with reduced side effects might be a good drug candidate to replace lithium for the treatment of bipolar disorder. Several IMPase inhibitors have been discovered previously. However, they are not suitable for therapeutic use because of their poor cell membrane penetrability or oral bioavailability; the development of new cell-permeable IMPase inhibitors is needed.
IMPase catalyzes the hydrolysis of inositol-1-phosphate (IP1) to release free inositol. Binding of an agonist to a Gq coupled GPCR results in the activation of PLC, which hydrolyzes the PIP2 to form inositol-1,4,5-trisphosphate (IP3) and diacyl glycerol (DAG). While DAG activates protein kinase C (PKC), IP3 triggers the elevation of intracellular free Ca2+. The IP3 is very rapidly inactivated by hydrolysis to IP2, IP1 and then inositol by a series of enzymes including IMPase. Free inositols are used for synthesis of PI and thus start another inositol cycle.
To identify new cell-permeable IMPase inhibitors, we developed a cell-based IMPase assay in which the cytosolic IP1 is measured by a time-resolved fluorescence resonance energy transfer (TR-FRET) assay. In this assay, an IP1 specific antibody is used to detect the labeled IP1 tracer. When the cell lysate contains the elevated IP1 due to the inhibition of IMPase, the TR-FRET between the labeled antibody and IP1 tracer is disrupted resulting in a reduction in the total signal. Since the TR-FRET is used, this cell-based assay is a homogenous assay without cell wash and medium change that is suitable for assay miniaturization and HTS.
NCGC IMPase Assay Protocol Summary
A Chinese hamster ovary (CHO) cell line stably expressing the M1 receptor (CHO-M1) was obtained from ATCC and maintained in F-12 Kaighn's media (Invitrogen, Carlsbad, CA, 21127) supplemented with 10 % FBS, 100 units/ml penicillin, 100 ug/ml streptomycin and 250 ug/ml geneticin at 37C, 5% CO2 in a humidified atmosphere. Before the assay, aliquots of cells were frozen and stored at -135C. The assay was performed in 1536-well format. Data are reported for both the ratio of the two emission wavelengths, and also for the component 'donor' channel, Em2=620. […] AC50 values were determined from concentration-response data modeled with the standard Hill equation.
IMPase 1536-well assay protocol:
(1) Plate 4 ul/well (2000 cells) of cell suspension from frozen CHO-M1 Cells in white, tissue culture treated 1536-well plates that are cultured at 37C, 5 % CO2 for 16 to 30 hours.
(2) Add 23 nl/well of compound in DMSO solution. The final titration for each compound was between 0.6 nM and 46 uM.
(3) Add 1 ul of carbachol (50 uM in stimulation buffer containing10mM HEPES, 1mM CaCl2, 0.5 mM MgCl2, 4.2 mM KCl, 146 mM NaCl, 5.5 mM glucose, 50mM LiCl, pH 7.4.
(4) Incubation at 37C, 5 % CO2 for 30 min.
(5) Add 1 ul/well of d2-conjugated IP1 (d2-IP1) and 1 ul/well of Eu+ cryptate conjugated anti-IP1 antibody (Eu+-Ab) prepared in the cell lysis buffer, both from the IP-One kit (Cisbio, MA).
(6) Incubate at room temperature for 10 minutes.
(7) Detect the assay plate (Ex = 320, Em1 =665 and Em2 620) in a ViewLux plate reader.
inositol monophosphatase, IMPase, IMPase inhibitor, lithium, bipolar disorder, IP-One, HTRF, qHTS, NIH roadmap, NCGC
Note: In the gene ID and protein GI references for this assay, rat IMPase is referenced instead of hampster as hamster accession numbers were not available.

Inhibition (IP1 accumulation), inactive:
COC(=O)c1cc(NC(=O)CCS(=O)(=O)c2cc(Br)cc3c2N(C(=O)C2CC2)CC3)cc(C(=O)OC)c1 5.34%
COc1ccccc1CN(C)C(=O)C1(c2ccc(Cl)cc2)CC1 3.44%
COc1ccc(OC)c(NC(=O)C2CCN(S(=O)(=O)c3ccc(C)cc3)CC2)c1 2.44%
COc1cc(/C=N/NC(=O)CCc2n[nH]c(=O)[nH]c2=O)ccc1O -1.58%
CCCCSc1ncnc2c1sc1nc(N3CCOCC3)c3c(c12)CCCC3 -3.4%
Cc1c(Cl)c([N+](=O)[O-])nn1CCCC(=O)NC(C)c1ccccc1 (stereo unspecified) -2.01%
Cc1cc(C)cc(OCC(=O)Nc2c(C(=O)c3ccccc3)oc3ccccc23)c1 2.24%
CCN(Cc1ccccc1)Cc1c(O)ccc2c(=O)c(-c3ccc(Cl)cc3Cl)coc12 7.15%
Cn1c(=O)c2c(ncn2CC(=O)Nc2cccc(C(F)(F)F)c2)n(C)c1=O -20%
CSCCC(NC(=O)c1cc([N+](=O)[O-])cc([N+](=O)[O-])c1)c1nc2ccccc2[nH]1 (stereo unspecified) -0.726%
CCOc1cc(NC(=S)NCCCOC)c(OCC)cc1NC(=O)c1ccco1 12.9%
O=C(CN1CCc2ccccc21)NC(c1ccccc1)c1ccccc1 -0.223%
CCOC(=O)CC(NC(=O)C1c2ccccc2Oc2ccccc21)c1ccc(C)cc1 (stereo unspecified) 4.4%
O=C(COC(=O)CSc1nnc(-c2ccc(Cl)cc2)o1)Nc1cc(Cl)cc(Cl)c1 -3.97%
Cc1ccc(-c2nnc(Nc3ccc(OCC(N)=O)cc3)c3ccccc23)cc1S(=O)(=O)NCC1CCCO1 (stereo unspecified) 2.48%
CCOC(=O)c1ccc(-c2ccc(/C=C(\C#N)C(=O)Nc3ccc(OCC)cc3)o2)cc1 -2.33%
Cc1ccc(-n2c(SCC(=O)N3c4ccccc4Sc4ccccc43)nnc2-c2ccncc2)cc1 0.458%
CCn1c2ccccc2c2cc(CN3CCN(Cc4cccc(Cl)c4)CC3)ccc21 -5.33%
O=C(Cc1ccc(Cl)cc1)Nc1ccc2nn(-c3ccc(Cl)cc3)nc2c1 -15.5%
CCNC(=S)N1CCC(c2nc3cc(C)c(C)cc3[nH]2)CC1 6.97%
Cc1cc(Cl)ccc1OCC(=O)N(Cc1ccc(N(C)C)cc1)C1CCS(=O)(=O)C1 (stereo unspecified) 17.8%
CCNS(=O)(=O)c1ccc(NC(=O)CSc2nc(-c3ccco3)cc(C(F)(F)F)n2)cc1 -3%
N#C/C(=C\c1cccc(F)c1)c1nc(-c2cc3c(ccc4ccccc43)oc2=O)cs1 -6.22%
Cc1ccc(N2CC(c3nnc(Cc4ccccc4Cl)o3)CC2=O)cc1 (stereo unspecified) 0.844%
Cc1ccc(C(=O)Nc2nc(-c3ccccc3)ns2)cc1 -1.28%
Cc1ccc(-n2c3nc(=O)[nH]c(=O)c-3cc3c(Cl)cccc32)cc1 -9.56%
COC(=O)c1c(C)oc2ccc(N(C(=O)Oc3ccccc3)S(=O)(=O)c3ccccc3)cc12 1.56%
CCC(C(=O)OCC(=O)Nc1c(Cl)cc(Cl)cc1Cl)c1ccccc1 (stereo unspecified) -0.261%
CCn1c(=O)c(=O)n(CC)c2cc(N3CCCCC3)c(NC(=O)c3ccc(Cl)cc3)cc21 -8.55%
COc1ccc(NC(=O)Cn2c(=O)n(Cc3ccc(C(=O)NCc4ccccc4Cl)cc3)c(=O)c3ccccc32)cc1 -0.241%
CC1=Nc2cc(C(=O)N3CCC(C)CC3)ccc2Sc2ccc(Cl)cc21 17.1%
COCCNC(=O)c1ccc2c(c1)N=C(C)c1cc(C)ccc1S2 10.2%
Cc1cccc(C)c1OCC(=O)NC(Cc1c[nH]c2ccccc12)C(=O)O (stereo unspecified) -1.15%
COc1ccc(-c2csc3ncnc(Oc4ccc5c(C)cc(=O)oc5c4)c23)cc1 -7.79%
CC(C)(C)C(=O)NC(NC(=S)Nc1ccc(S(N)(=O)=O)cc1)C(Cl)(Cl)Cl (stereo unspecified) 3.28%
CCOC(=O)c1cnc2ccc(F)cc2c1Nc1ccc2c(c1)OCCO2 6.89%
COc1ccc(CNC(=O)CCCn2nc(C)c([N+](=O)[O-])c2C)cc1 -0.911%
Cc1cc[n+](-c2[nH]c(=O)sc2/C=N/NC(=O)c2ccccc2[O-])cc1C 2.47%
COc1ccc(-c2noc(CCC(=O)N(C)c3ccccc3C)n2)cc1 0.521%
CCOC(=O)c1c(C)n(S(=O)(=O)c2ccc(C)cc2C)c2ccc(NS(=O)(=O)c3ccc(C)cc3C)cc12 5.61%
CCC1CCCCN1C(=S)Nc1ccc(SC(F)F)cc1 (stereo unspecified) 0.235%
